This note sets out measurements from PubChem BioAssay (NCI).

About 83,000 compounds went through this panel and 20% of them were active in at least one assay; those are over-represented in the sample as a whole.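 Interpretation: 100, growth as untreated; towards 0, rising growth inhibition; 0, no net growth; 0 to -100, cell death. Compounds scoring below 10 were considered active.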 Values without a mark were called inactive. The source made the active and inactive calls.

This experiment concerns BT-549 breast. The experiment in a line: NCI-60 one-dose screen, 48 h (100 = growth as untreated, 0 = no growth, -100 = all killed). The following applies: 10 µM unless noted. The method, then: Growth inhibition of the BT-549 human tumor cell line is measured as a screen for anti-cancer activity. Cells are grown in 96 well plates and exposed to the test compound for 48 hours. Compounds are tested at a single concentration, which is 10^-5 M for most compounds. The reported endpoint is percent growth (GI% or GIPRCNT), where numbers from 0 - 100% represent growth inhibition, and numbers from -100% - 0 represent cell death. For example, a value of 40 represents 60% growth inhibition. A value of 0 means no net growth occurred over the course of the experiment. A value of -40 indicates 40% of cells at the beginning of the experiment died by the end of the experiment. A value of -100 means all cells are dead at the end of the experiment.
NCI-60 Human Tumor Cell Lines Screen was performed using the standard one-dose NCI protocol, which is described in more detail at https://dtp.cancer.gov/discovery_development/nci-60/default.htm.
Compounds with GIPRCNT values below 10 were considered active. Activity score was based on GIPRCNT using the following formula: […]
Score is 0 for GIPRCNT values of 100 or above, 50 for GIPRCNT values of 0, and 100 for GIPRCNT values of -100.
`O=C(NCCc1ccccc1)Nc1ccc2cc3ccc(NC(=O)NCCc4ccccc4)cc3nc2c1`: the growth is 70.6%.

`CCCN1[C@@H]2CC[C@H]1/C(=C\c1ccc(OC)c(OC)c1)C(=O)/C2=C/c1ccc(OC)c(OC)c1`: the growth is 51.8%.

On to `COc1ccc(NC(N)=NCCCOc2ccc(F)cc2)cc1`, for which the growth was 67.3%.

Take `Nc1c(C(=O)Nc2cccc3cnccc23)sc2nc3c(cc12)C(=O)CCC3`: the growth is 83.4%.

Take `C=C1C(=O)O[C@H]2[C@H]1CC/C(CNC(=O)c1cccc3ccccc13)=C\CC[C@@]1(C)O[C@@H]21`: the growth is 46.9%.

Take `COc1cc2nc(-c3ccc(C(F)(F)F)cc3)cc(OCCCN3CCCC3)c2cc1OC`: the growth was 28.8%.

Take `O=C(O)c1ccc2c(c1)C(=O)N(Cc1ccccc1)C2=O`: the growth is 98.6%.

Consider `C/C=C(\C)C(=O)NC1=CC[C@@]2(C)C(=CCC3C2CC[C@@]2(C)C3CC[C@@H]2C(C)N(C)C)C1=O` (stereo not given in full), for which the growth is 37.6%.

In the case of `CCSCC1CC(O)(c2ccccc2)CC(c2ccc(F)cc2)O1` (stereo not given), the growth was -0.126% (active).

In the case of `O=[N+]([O-])c1ccc(NC(=S)N/N=C/c2cc3ccccc3n3nnnc23)cc1`, the growth was 80.4%.

For `COc1cc(C(=O)Nc2cc3c(cc2Oc2cc(C)cc(C)c2)C(=O)N(C)[C@@H](CC(=O)N(C)O)C(=O)N3)c(Br)c(OC)c1OC`, the growth was -30.2% (active).

Turning to `CC(C)(C)[Si](C)(C)OC1[C@@H](O[Si](C)(C)C(C)(C)C)[C@@H](CNC(=O)NC(=O)CCl)O[C@H]1n1cnc2c(NC(=O)Nc3ccccc3)ncnc21` (stereo not given in full), the growth is -85.9% (active).

For `CCCCN1C=CCN(CCCC)C1`, the growth was 56.9%.

Consider `N=C1C(c2nc3ccccc3s2)=C(O)CN1c1cc(Cl)cc(Cl)c1`, for which the growth is 71.3%.

As for `c1ccc2c(-c3c[nH]c4ccccc34)c3c(cc2c1)[nH]c1ccccc13`, the growth is 67.4%.

As to `CC(=O)Oc1ccc(/C=N/NC(N)=S)nc1`, the growth is 32.7%.

As for `CCOC(=O)c1cc(C(=O)c2ccc(OC)c(OC)c2)n2c1ccc1ccccc12`, the growth was 100%.

As for `O=C(O)c1ccc(NCc2cn(-c3ccc(C(F)(F)F)cc3)nc2-c2ccc(C(=O)O)cc2)cc1`, the growth was 108%.

With `COc1ccc(-c2nc(S(=O)(=O)c3ccccc3)c(S(=O)CC(=O)N3CCC(C)CC3)o2)cc1` (stereo not given), the growth is 33.5%.

Regarding `NC(=NCCCOc1ccc(F)cc1)Nc1ccc(Cl)cc1`, the growth was 52.8%.

As for `COc1cc(C2C3=C(COC3=O)N(CCO)c3cc4c(cc32)CCC4)cc(OC)c1OC` (stereo not given), the growth is -9.83% (active).

For `COCCCN1CC(O)=C(c2nc(-c3ccc(C)cc3)cs2)C1=N`, the growth is 103%.

Regarding `Cn1ccc2c1CC1CN(Cc3ccco3)C(=O)C1C2C(=O)O` (stereo not given), the growth is 110%.

On to `C#Cc1cccc(NC(=O)Nc2cccc(NC(=O)CCl)c2)c1`, for which the growth is -15.1% [8.25 µM] (active).

On to `OCc1cnccc1NCCCOc1ccccc1`, for which the growth is 108%.

For `O=C1c2ccccc2CCC12OC2c1cn(-c2ccccc2)nc1-c1ccc(Cl)cc1` (stereo not given), the growth is 126%.

Regarding `O=[N+]([O-])c1cc(Br)c2cccc3c2c1CC3`, the growth is 114%.

Regarding `c1ccc(-c2c(-c3ccccc3)[n+](Cc3ccc4ccccc4c3)c(-c3cccc4ccccc34)n2Cc2ccc3ccccc3c2)cc1`, the growth was -63.7% (active).

In the case of `O=C1Nc2cc(-c3cccc([N+](=O)[O-])c3)ccc2/C1=C/c1ccc[nH]1`, the growth was 23%.

On to `COc1cc2c(c(OC)c1OC)-c1ccc(NNC(=S)N(Cc3cccc(C[N+](Cc4cccc(CNC56CC7CC(CC(C7)C5)C6)c4)(Cc4cccc(CNC56CC7CC(CC(C7)C5)C6)c4)Cc4cccc(CN(C(=S)NNc5ccc6c(cc5=O)[C@@H](NC(C)=O)CCc5cc(OC)c(OC)c(OC)c5-6)C56CC7CC(CC(C7)C5)C6)c4)c3)C34CC5CC(CC(C5)C3)C4)c(=O)cc1[C@@H](NC(C)=O)CC2` (stereo not given in full), for which the growth is -4.6% (active).

For the compound `N#CC(C(=O)/C(=N/NC(=O)c1ccccc1O)C(C#N)c1ccccc1)c1ccccc1` (stereo not given), the growth was 44.2%.

For the compound `C=C(C)[C@@H]1CC[C@]2(CN)CC[C@]3(C)[C@H](CC[C@@H]4[C@@]5(C)CCCNC(C)(C)[C@@H]5CC[C@]43C)[C@@H]12`, the growth was 84.6%.

Take `COc1ccc(C/C(=C(\C)c2ccc(OCCN3CCCC3)cc2)c2ccc(OCCN3CCCC3)cc2)cc1`: the growth was 85%.

Consider `Cc1nn(-c2ccccc2)c(Cl)c1/C=N\N=c1/sc2ccccc2n1C`, for which the growth was 92.8%.

Take `COc1cc(C2C3=C(COC3=O)N(CCO)c3cc4c(cc32)OCO4)cc(OC)c1OC` (stereo not given): the growth was 10.6%.

As to `COc1ccc2nc(-c3ccc(-c4noc(-c5cc(OC)c(OC)c(OC)c5)n4)cc3)[nH]c2c1`, the growth was 26.8%.

Turning to `O=C(/C=C/c1ccc[nH]1)c1ccc(-n2ccc(C(F)(F)F)n2)c(F)c1`, the growth is -2.69% (active).

With `NS(=O)(=O)c1ccc(CCn2c(SCC(=O)c3ccc(Cl)cc3)nc3ccccc3c2=O)cc1`, the growth is 99%.

For `Cc1ccc(-c2csc(NC(=O)CSc3nc(-c4ccccc4)cc(=O)[nH]3)n2)cc1`, the growth is 114%.

With `COc1ccc(CNCCN2C(=O)c3ccc4c5c(ccc(c35)C2=O)C(=O)N(CCNCc2ccc(OC)c(OC)c2OC)C4=O)c(OC)c1OC`, the growth is -11.4% (active).
